“And” between values parts separate entries of the source, which are not always exact repeats. Identical values can stand only once. Records with an inconclusive call do not appear. The source made the active and inactive calls. Calls follow the shape of the dose curve; as a rule, active = well fitted inhibition curve with a large enough effect; inconclusive = small, poorly fitted or top-dose-only effect; inactive = no such curve, though single readings can be large or run the other way.
Experiment: Primary qHTS for inhibitors of nuclear receptor binding SET domain protein 2 (NSD2) in an RCH-ACV wild type WT cells (2C) (AID 1645877); also: nearly all actives have a fitted effect of over 70% in size
Conditions: RCH-ACV (leukaemia line) NSD2 WT (2C) viability, CellTiter-Glo, 72 h; series mostly up to 44.9 µM; activity change, negative = cell killing: at the top concentration
% is scaled to controls: 0 for no effect and ±100 for the full control effect; potency is read from the fitted curve at half-maximal effect.

| Structure (SMILES) | activity change, negative = cell killing | Potency |
| --- | --- | --- |
| O=C(c1ccccc1)c1c(O)cc(O)cc1O[C@@H]1O[C@H](CO)[C@@H](O)[C@H](O)[C@H]1O | -17.5% (inactive) |  |
| CC(C)S(=O)(=O)Nc1ccc(F)c(C(=O)c2c[nH]c3ncc(-c4cccnc4)cc23)c1F |  | 4.59 µM (active) |
| C=C1C(=O)OC2/C=C(\C)CC3C=C(CC/C=C(\C)CCC12)C(=O)O3 (stereo not drawn) |  | 4.5 µM (active) |
| CC(=O)O[C@@H]1CC[C@@]2(C)C(CC[C@]3(C)C2[C@H](O)C=C2[C@H]4[C@@H](C)[C@H](C)CC[C@]4(C)CC[C@]23C)[C@@]1(C)C(=O)O (stereo partly drawn) | -15.8% [at 17.3 µM] (inactive) |  |
| CC(=O)OC[C@]12[C@H](OC(C)=O)C(=O)[C@@H]3[C@@H](O)[C@@]14O[C@@]3(C)COC(=O)c1cccnc1[C@@H](C)[C@H](C)C(=O)O[C@@H]([C@H](O)[C@@H]2OC(C)=O)[C@]4(C)O |  | 5.41 µM (active) |
| C=C1C(=O)O[C@@H]2[C@H]1CC(=O)[C@H](C)[C@@](O)(C(=O)/C=C/C)[C@H]2OC(=O)C(C)CC (stereo partly drawn) |  | 0.45 µM (active) |
| Cc1ccc(NC(=O)c2ccc(CN3CCNCC3)cc2)cc1Nc1nccc(-c2cccnc2)n1 |  | 18.3 µM (active) and 14.8 µM (active) |
| Cc1cc(-c2nc3cc(F)ccc3s2)ccc1NC(=O)[C@@H](N)CCCCN |  | 4.17 µM (active) |
| O=c1[nH]cnc2c([C@@H]3N[C@H](CO)[C@@H](O)[C@H]3O)c[nH]c12 | -15.5% (inactive) |  |
| O=C(CN1C2=NCCN2c2ccccc21)c1ccc(-c2ccccc2)cc1 |  | 6.49 µM (active) |
| C/C(=C/CO)CCC1C(C)CCC2C(C)(C)CCCC12C (stereo not drawn) | -14.3% (inactive) |  |
| O=C(NCCCNC(=O)c1ccc[nH]c1=O)c1cc(-c2ccccc2)on1 |  | 9.34 µM (active) |
| CC(C)C[C@H](C(=O)O)c1cc(-c2ccc(C(F)(F)F)cc2)cc(-c2ccc(C(F)(F)F)cc2)c1 |  | 11.5 µM (active) |
| CC(=O)O[C@H]1CC2C(COC(=O)CC(C)C)=CO[C@@H](OC(=O)CC(C)C)C2[C@]12CO2 (stereo partly drawn) |  | 3.55 µM (active) |
| C=C1C(=O)O[C@@H]2C3C(=C(C)[C@@H](O)[C@@H](OC(=O)/C(=C/C)COC(C)=O)[C@@H]12)C(=O)[C@H]1O[C@@]31C (stereo partly drawn) |  | 1.59 µM (active) |
| Cc1c(C2=CCN(C(=O)N(C)C(C)C)CC2)nnn1-c1cccnc1F | -18% (inactive) |  |
| C=C[C@@]1(C)C=C2C(=O)C(O)=C3[C@](C)(C(=O)O)CC[C@@H]4C[C@]34[C@]2(O)C(=O)C1 |  | 2.53 µM (active) |
| C=C1C(=O)O[C@@H]2/C=C(/C)[C@@H](OC(C)=O)C/C=C(\C)C[C@@H](OC(=O)/C(=C/CO)CO)[C@@H]12 |  | 3.17 µM (active) |
| C=C1C(=O)O[C@@H]2/C=C(\C)CC/C=C(\C)CC[C@@H]12 |  | 7.28 µM (active) |

| Structure (SMILES) | activity change, negative = cell killing | Potency |
| --- | --- | --- |
| O=C(/C=C/c1ccccc1O)O[C@@H]1O[C@H](CO)[C@@H](O)[C@H](O)[C@H]1O | 4.03% (inactive) |  |
| CC[C@@H](C)Nc1cc(C(=O)NC2CC3CCC(C2)N3c2ccc(C(=O)C3CC3)cn2)c(C)cc1C(N)=O (stereo partly drawn) |  | 0.132 µM (active) |
| c1ccc(-c2ccc(CNc3nc(-c4ccccn4)nnc3-c3ccccc3)cc2)cc1 |  | 2.95 µM (active) |
| CCCOc1ccc(CCc2nc3cc(-c4c(C)noc4C)ccc3n2CCN2CCOCC2)cc1 |  | 8.33 µM (active) |
| Cn1cc(-c2cnn3c(N)c(Br)c(C4CCCNC4)nc23)cn1 (stereo not drawn) |  | 1.05 µM (active) |
| C=C(C(=O)O[C@H]1C/C(C)=C/CC/C(CO)=C/[C@H]2OC(=O)C(=C)[C@H]12)C(O)CO (stereo partly drawn) |  | 2.84 µM (active) |
| CC(=O)OC1[C@H]2[C@@H](C[C@@H](C)[C@@H]3C=CC(=O)[C@@]13C)OC(=O)[C@@H]2C (stereo partly drawn) |  | 7.28 µM (active) |
| C=C1C(=O)O[C@@H]2[C@H]1CC[C@H](C)C(CCC(=O)O)C2(C)O (stereo partly drawn) |  | 12.9 µM (active) |
| CC(C)C[C@@H]1NC(=O)[C@@H](Cc2ccccc2)NC(=O)C(CCCCCC(=O)C2CO2)NC(=O)[C@@H]2CCCCN2C1=O (stereo partly drawn) |  | 0.0252 µM (active) |
| C=CC(C)(O)CC/C=C(\C)C(=O)OC1C(O)C(CO)OC(OC(=O)C23CCC(C)(C)CC2C2=CCC4C5(C)CCC(OC6OC(COC7OCC(OC(C)=O)C(O)C7OC7OC(COC(C)=O)C(O)C(O)C7OC(C)=O)C(O)C(O)C6OC6OCC(O)C(O)C6O)C(C)(C)C5CCC4(C)C2(C)C(O)C3O)C1OC1OCC(OC2OCC(O)C(OC3OCC(O)C(O)C3O)C2O)C(O)C1O (stereo not drawn) |  | 1.25 µM (active) |
| CC1(C)CCCC2(C)C1C(OC(=O)/C=C/C=C/C=O)C=C1COC(=O)C12O (stereo not drawn) |  | 3.55 µM (active) |
| C=C1CO[C@@]2(O[C@H]3CC4C5CC=C6C[C@@H](O)C[C@@H](O[C@@H]7OC[C@H](O)[C@H](O[C@@H]8OC[C@@H](O)[C@H](O)[C@H]8O)[C@H]7O[C@@H]7O[C@@H](C)[C@H](OC(C)=O)[C@@H](OC(C)=O)[C@H]7OC(C)=O)[C@]6(C)C5CC[C@]4(C)[C@@H]3[C@@H]2C)[C@@H](O)[C@H]1OC1OC(C)C(O)C(O)C1O (stereo partly drawn) |  | 2.18 µM (active) |
| Cn1ncc(Cl)c1-c1cc(C(=O)N[C@H](CN)Cc2ccc(F)c(F)c2)oc1Cl |  | 0.515 µM (active) |
| O=C(Nc1cccnn1)N1CCN(c2nccc(-c3ccc(F)c(F)c3)n2)CC1 | -3.42% [at 91.9 µM] (inactive) |  |
| CC(=O)O[C@@]12CO[C@@H]1C[C@H](O)[C@@]1(C)C(=O)[C@H](O)C3=C(C)[C@@H](OC(=O)[C@H](O)[C@@H](NC(=O)OC(C)(C)C)c4ccccc4)C[C@@](O)([C@@H](OC(=O)c4ccccc4)C12)C3(C)C (stereo partly drawn) |  | 0.0032 µM (active) |
| Cc1cc2c(F)c(Oc3ncnn4cc(OCC(C)OC(=O)C(C)N)c(C)c34)ccc2[nH]1 (stereo not drawn) |  | 8.33 µM (active) |
| COc1cc(C(C)=O)c(OC)c2c1OC(C)(C)C=C2 | -3.87% (inactive) |  |
| Cc1[nH]c2ccccc2c1CCNCc1ccc(/C=C/C(=O)NO)cc1 |  | 18.3 nM (active) and 52.5 nM (active) |
| C=C1CC[C@@H](O)[C@]2(C)C[C@H]3OC(=O)C(=C)[C@H]3CC12 (stereo partly drawn) |  | 12.9 µM (active) |

— PubChem BioAssay (NCATS)
